Compound activity: PubChem BioAssay, National Center for Advancing Translational Sciences (NCATS)
Only a selection was taken, and hits are over-represented in it overall.
Casp7 inh = blocks human caspase-7 allosterically or competitively. P55210. recombinant caspase-7, Ac-DEVD-AFC fluorescence rate. Potency, µM (top dose mostly 57.5 µM), for inactives: at the top dose activity change, negative = inhibition, most hits filed as inhibitors. 75,000 tested, 0.02% active. AID 889; active = well fitted inhibition curve with a large enough effect in the main read-out, with a control signal flat, not every such curve was filed as active; inconclusive = small, poorly fitted or top-dose-only effect, or a change in a side signal; also: % of control where 0% means no effect
Caspase-1 inhib = caspase-1 (human) inhibition, allosteric or competitive; P29466; Caspase-1 enzyme, Ac-WEHD-AFC fluorogenic rate; Potency, µM (top dose mostly 57.5 µM), without a hit: at the top dose activity change, negative = inhibition, hits mostly inhibitors; 75,000 tested, 0.03% active; AID 900; active = well fitted inhibition curve with a large enough effect; inconclusive = small, poorly fitted or top-dose-only effect;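 also: plate controls were vehicle for no effect and no substrate for full effect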
GBA activity = alters purified human glucocerebrosidase activity. P04062. Potency, µM. purified enzyme, resorufin glucoside fluorescence (screen aimed at inhibitors), 20 min. 48,000 tested, 1.1% active; in the data active = potency below about 15 µM; inconclusive = mostly about 16 µM to 33 µM;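 also: the screen sought inhibitors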
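Normal human glucocerebrosidase (0.2 nM final) was assayed with resorufin β-D-glucopyranoside (30 uM final) in 50mM citric acid/KH2PO4, 10mM sodium taurocholate, 0.01% tween-20, pH 5.9. Compounds were titrated; fluorescence (Ex 548, Em 600) read after 20 min at RT.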
Active calls of the source: *; ? = inconclusive; nt = not tested or not shown; [ ] = remark or other dose. Potency is read from the fitted curve at half-maximal effect.

SMILES	Casp7 inh	Caspase-1 inhib	GBA activity
C[C@@H]1[C@H]2C=C[C@@H]1[C@@H](c1c3ccc(=O)c(O)c-3oc3c(O)c(O)ccc13)[C@@H]2C(=O)O	-12.1%[11.5 µM]	-5.3%[11.5 µM]	nt
Cc1cc(N2CCOCC2)nc2ccc(NC(=O)CCC(=O)N3CCC4(CC3)OCCO4)cc12	-1.3%	-0.4%	4.68*
CCC(C)NC(=O)c1c(N)n(Cc2ccc3c(c2)OCO3)c2nc3ccccc3nc12 (configuration not stated)	?	nt	15.1*
NC(N)=Nc1ccc2[nH]c3c(c2c1)C[C@]1(O)[C@@H]2Cc4ccc(O)c5c4[C@]1(CCN2CC1CC1)[C@H]3O5	-11.1%	2.7%	nt
CC[C@H](CO)NC(=O)[C@@H]1C=C2c3cccc4c3c(cn4C)C[C@@H]2N(C)C1	-8.6%	-2.3%	nt
CSC([N-]/N=C/c1cccc(C)n1)=[S]=[Cu].CS[C@H]([S-])[N-]/N=C/c1cccc(C)n1	-1.8%[11.5 µM]	-1.6%[11.5 µM]	nt
COc1cc2c(cc1O)C[C@@H]1c3c(cc(O)c(OC)c3-2)CCN1C	1.8%[11.5 µM]	-3.6%[11.5 µM]	nt
Cn1cc(CCC(=O)N2CCC3(CC2)OCCO3)c2ccccc21	0.2%	-1.2%	>76.9
O=S(=O)(c1ccccc1)N1CN2CCN(C2)C1	6.7%	-0.6%	13.7*
CCC(C)NC(=O)c1c(N)n(CCCOC)c2nc3ccccc3nc12 (configuration not stated)	?	nt	>76.9
COc1cc2c(cc1O)-c1c(O)c(OC)cc3c1[C@H](C2)N(C)CC3	-26.9%	31.6µM*	nt
N[C@@H]1CCc2cc(O)c(O)cc2C1	3.2%	-0.9%	nt
c1ccc(C[N+]23CN4CN(CN(C4)C2)C3)cc1	0.2%[11.5 µM]	-0.7%[11.5 µM]	nt
C=CCN1CCc2cccc3c2[C@@H]1Cc1ccc(O)c(O)c1-3	0.6%	1.5%	nt
Cn1ncnc2c(=O)n(C)c(=O)nc1-2	?	12.6µM*	>76.9
